About 75 (0.1%) of roughly 63,000 compounds were called active. The full list was thinned out, with actives kept by preference. Values without a mark were called inactive. No stated cut-off is given here; in the data, active means inhibition above about 21%; inactive means the rest.
What follows are compounds tested against Cathepsin B (Homo sapiens) (UniProt P07858) (assay: blockers of cathepsin B proteolysis – biochemical, fluorogenic substrate, primary screen (AID 453;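 further: 0% = enzyme with no compound and 100% = no enzyme blank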)). Conditions: purified cathepsin B, fluorescence, active compounds read high,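 tested at 10 µM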.
In the case of `O=C(CN(CC1CCCO1)C(=O)CNS(=O)(=O)c1ccccc1)NCc1ccccc1` (centres undefined), the inhibition is reported as 6.19%.
In the case of `CCOc1cc(-c2conc2N)cc(OCC)c1OCC`, the inhibition is reported as 0.88%.
In the case of `O=C(O)C1CCCCC1C(=O)Nc1ccc(Cl)cc1` (centres undefined), the inhibition is reported as -2.32%.
`Cc1ccccc1Nc1nnc(C)c(=O)[nH]1` gave an inhibition of -0.9%.
Work on `CCOC(=O)C1CCCN(C(=O)C2CCN(c3nnc(-n4cccc4)s3)CC2)C1` (centres undefined) yielded an inhibition of 5.94%.
Compound `CC(C)(C)n1nnnc1C(c1cccs1)N(Cc1cccnc1)CC1CCCO1` (centres undefined) has an inhibition of 3.9%.
`Cc1ccc(-n2c(Cc3cccs3)nnc2SCC(=O)OC(C)C)cc1` gave an inhibition of 11.1%.
`CCC(c1nnnn1C1CCCC1)N1CCN(C(=O)c2ccco2)CC1` (centres undefined) gave an inhibition of 4.25%.
With `C=CCOc1nc2c(c(=O)n(C)c(=O)n2C)n1Cc1ccc(Cl)cc1Cl` the inhibition was 0.74%.
For `CCCCNc1nc2c(c(=O)n(C)c(=O)n2C)n1Cc1cccc(OC)c1`, the inhibition was 0.69%.
`CCOC(=O)N1CCC(NC(=O)CCc2cn(C)c3ccccc23)CC1` showed an inhibition of -2.17%.
With `CC1=C2C(=O)OC(c3ccoc3)C2(C)CCC1` (centres undefined) the inhibition was 0.12%.
`Cc1cccc(N2CCN(C(=O)C3CCN(S(=O)(=O)c4cnc[nH]4)CC3)CC2)c1C` was tested, and the inhibition was 44.5% (active).
For `CSc1nsc(SC)c1NC(=O)OC1CCCCC1`, the inhibition was 2.76%.
`CN1CCN(c2nc3c(c(=O)[nH]c(=O)n3C)n2Cc2cccc3ccccc23)CC1` showed an inhibition of 5.25%.
For `c1ccc(-n2ncc3c2ncn2c(CSc4nc5ccccc5s4)nnc32)cc1`, the inhibition was -2%.
`CCOc1ccc(NC(=O)CCC(=O)n2nc(C)cc2C)cc1` gave an inhibition of 8.67%.
In the case of `CC(C)Oc1ccc(C(=O)Nc2cc(=O)n(C)c(=O)n2C)cc1`, the inhibition is reported as -1.53%.
`N#CCCN(CCC#N)c1nnc(-c2ccccc2)s1` gave an inhibition of 1.65%.
`CN1c2ccccc2-c2nc3ccccc3n2C1c1ccco1` (centres undefined) showed an inhibition of -10.8%.
In the case of `COc1ccc(Cc2nnnn2CC(=O)O)cc1`, the inhibition is reported as -2.08%.
`Cn1nnnc1SCC(=O)N1CCN(C(c2ccccc2)c2ccccc2)CC1` gave an inhibition of 8.32%.
`COc1ccc(C2CC(c3ccccc3)Nc3ncnn32)cc1` (centres undefined) showed an inhibition of 7.13%.
In the case of `COc1cccc(N2CCN(C(=O)C3CCCN(S(=O)(=O)c4cnc[nH]4)C3)CC2)c1` (centres undefined), the inhibition is reported as -4.17%.
`CN(Cc1ccccc1)C(=O)CCNC(=O)Cn1cnc2ccccc2c1=O` showed an inhibition of -3.16%.
Compound `O=C(Nc1ccc2c(c1)nc1n2CCCCC1)c1cc(S(=O)(=O)N2CCOCC2)ccc1Cl` has an inhibition of -1.57%.
Work on `COCCCN1C(=O)C(=O)/C(=C(/O)c2ccc3c(c2)CC(C)O3)C1c1cccnc1` (centres undefined) yielded an inhibition of 0.25%.
Compound `CCCC(=O)N1c2ccc(-c3csc(N)n3)cc2CC1C` (centres undefined) has an inhibition of 1.69%.
`C/C(=C(\C#N)C(=O)NCCCN1CCOCC1)N(C)C` showed an inhibition of 2.66%.
`CCOCCOC(=O)C1=C(C)N(C)C(=O)NC1c1ccccc1F` (centres undefined) was tested, and the inhibition was 1.21%.
In the case of `COCCn1c(-c2ccc(OC)c(OC)c2)nc2ccccc21`, the inhibition is reported as 4.56%.
Work on `O=C(C1=C(O)C(=O)N(Cc2ccccc2)C1c1cccnc1)c1ccco1` (centres undefined) yielded an inhibition of -2.37%.
Work on `CCOC(=O)N1CCC(Nc2c(NCCCN3CCN(c4ccc(OC)cc4)CC3)c(=O)c2=O)CC1` yielded an inhibition of 4.27%.
Compound `Cc1nnc(SCC(=O)N(C(C)C)C(C)C)nc1C` has an inhibition of 3.33%.
With `CCOC(=O)c1c(NC(=O)CSc2nnc(Cc3csc(N)n3)n2C)sc(C)c1C` the inhibition was 1.53%.
With `OCc1nc(CO)n(Cc2ccccc2)n1` the inhibition was 5.1%.
`Cc1cc(C)c(S(=O)(=O)NCCCN2CCOCC2)cc1Br` showed an inhibition of 1.5%.
`O=C(CN1CCOCC1)Nc1ccc(NC(=O)CN2CCOCC2)c(Cl)c1` showed an inhibition of 1.81%.
`COc1cc(C2C(C(=O)c3ccc(C)o3)=C(O)C(=O)N2CCc2ccccc2)ccc1O` (centres undefined) was tested, and the inhibition was 4.77%.
In the case of `Cc1ccc2oc(=O)c3cnn(CC(=O)N4CCN(c5ccccn5)CC4)c3c2c1`, the inhibition is reported as 3.28%.
`Cc1ccc2nc(NC(=O)C3CCN(S(=O)(=O)c4ccc5c(c4)oc(=O)n5C)CC3)sc2c1` gave an inhibition of 4.26%.
For `CC(Sc1nncn1C)C(=O)Nc1ccccc1-c1ccccc1` (centres undefined), the inhibition was -1.58%.
`CCOC(=O)[C@H]1CCC[C@@H](NS(=O)(=O)c2ccc(NC(C)=O)cc2)C1` gave an inhibition of 1.14%.
Compound `COc1cc(C2C(C(=O)c3sc(C)nc3C)=C(O)C(=O)N2CCN(C)C)cc(OC)c1OC` (centres undefined) has an inhibition of 4.44%.
`CC(CCc1ccccc1)NC(=O)c1ccc(Br)o1` (centres undefined) showed an inhibition of -4.56%.
`CC1COC2C(O1)N(S(C)(=O)=O)CCN2S(C)(=O)=O` (centres undefined) showed an inhibition of 3.14%.
In the case of `CCCCSc1nc2c(c(=O)n1CC)SC(C)C2` (centres undefined), the inhibition is reported as -3.44%.
Work on `Cc1nc2c(-c3ccc(F)cc3)c(C)nn2c(C)c1CCC(=O)N1CCN(c2ccccn2)CC1` yielded an inhibition of -0.57%.
`CN(C)/C=C1\C=C(c2ccccc2)OC1=O` showed an inhibition of 6.09%.
In the case of `COc1ccc(-c2cc(C(=O)NC(C(=O)O)C(C)C)c(C)o2)cc1OC` (centres undefined), the inhibition is reported as 5.71%.
For `O=c1c(F)cn(C2CCCO2)c(=O)n1Cc1ccccc1Cl` (centres undefined), the inhibition was -1.02%.
`COc1ncnc2c1N=C1CC(C)(C)CC(N)=C1S2` was tested, and the inhibition was -1.8%.
In the case of `CCOC(=O)N1CCN(C(=O)C2CCCN(c3ncnc4c3sc3cccc(F)c34)C2)CC1` (centres undefined), the inhibition is reported as -3.56%.
`COc1ccc(C)c(Cn2c(-c3nonc3N)nc3ccccc32)c1` was tested, and the inhibition was 45.2% (active).
